Test results published in PubChem BioAssay (NCATS).
Calls of active or inactive are those of the source. How the calls were made is not given here.

System: HIV-1 nucleocapsid protein NCp7 (binding to TG oligonucleotide)
Assay: HIV Nucleocapsid (AID 346);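 further: potency is for inhibitors that block NC binding and lower polarization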
Settings: HIV-1 NC / fluorescein-TGTGTGTG probe, fluorescence polarization
Method in brief: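 NCp7 100 nM + fluorescein TG4xF 10 nM; Hepes pH 7.5/250mM NaCl/1uM ZnCl2/0.004% PEG 20000; 1 hr RT; FP, 45 s exposure; oligo-only wells as negative control.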
Potency means the concentration at half of the fitted maximal effect.

| Compound | Potency |
| --- | --- |
| O=c1c(-c2cccc(F)c2)nc2cncnc2n1Cc1ccccc1Cl | > 20 µM (inactive) |
| COc1cccc(Nc2ncc3ncc(=O)n(CCC#N)c3n2)c1 | > 20 µM (inactive) |
| O=c1c(-c2ccccc2)nc2cnc(N3CCOCC3)nc2n1Cc1cccs1 | > 20 µM (inactive) |
| CN(C)C(=O)c1ccc(-c2cncnc2NCc2ccccc2)cc1 | > 20 µM (inactive) |
| N#CCCn1c(=O)c(-c2cc(F)cc(F)c2)nc2cnc(Oc3cccc(Cl)c3)nc21 | > 20 µM (inactive) |
| Cc1cnc(CNc2nc(-c3ccccc3Cl)nc3ccccc23)cn1 | > 20 µM (inactive) |
| O=S(=O)(c1ccccc1)N1CCC[C@@]2(CCN(Cc3cc(C(F)(F)F)cc(C(F)(F)F)c3)C2)C1 | > 20 µM (inactive) |
| c1ccc(CNc2nc(-c3ccoc3)nc3ccccc23)cc1 | > 20 µM (inactive) |
| N#Cc1ccc(CN2CC[C@@]3(CCCN(S(=O)(=O)c4ccccc4)C3)C2)cc1 | > 20 µM (inactive) |
| O=C(c1cnccn1)N1CCC[C@@]2(CCN(c3ccccc3)C2)C1 | > 20 µM (inactive) |
| COCCn1c(=O)c(-c2cccs2)nc2cnc(N3CCNCC3)nc21 | 13 µM (inactive) |
| Cc1nc2cnc(N3CCN(C)CC3)nc2n(Cc2cccs2)c1=O | > 20 µM (inactive) |
| COc1ccc(C(=O)N2CCC3(CCCN(C(=O)Nc4cccc(C#N)c4)C3)CC2)cc1 | > 20 µM (inactive) |
| CNc1ncnc2ccc(-c3ccccc3C#N)cc12 | > 20 µM (inactive) |
| COc1cccc(-c2cncnc2-n2ccnc2)c1 | > 20 µM (inactive) |
| COc1ccccc1-c1ccc2ncnc(NCc3ccccc3)c2c1 | > 20 µM (inactive) |
| Cc1noc(C)c1-c1nccc(N(C)C)n1 | > 20 µM (inactive) |
| O=c1c(CCc2ccccc2)nc2cnc(N3CCNCC3)nc2n1-c1ccccc1 | > 20 µM (inactive) |
| O=c1c(-c2ccc(F)c(F)c2)nc2cncnc2n1C1CC1 | > 20 µM (inactive) |
| CN(C)c1ncc2nc(-c3cccs3)c(=O)n(Cc3cccs3)c2n1 | > 4 µM (inactive) |
| O=c1c(-c2cccc(Cl)c2)nc2cncnc2n1C1CC1 | > 20 µM (inactive) |
| CCNc1ncc2nc(C)c(=O)n(C3CC3)c2n1 | > 20 µM (inactive) |
| CCNc1ncc2nc(-c3ccc(OC)cc3)c(=O)n(CCc3ccccc3)c2n1 | > 4 µM (inactive) |
| COCCn1c(=O)c(-c2ccc(F)c(F)c2)nc2cncnc21 | > 20 µM (inactive) |
| Cc1ccccc1-c1ccc2ncnc(NCc3cccnc3)c2c1 | > 20 µM (inactive) |
